Results taken from PubChem BioAssay (Tox21).
Results filed as inconclusive are left out. Active and inactive are the calls of the source. Unless noted, the call rests on the fitted dose curve; in most records, active means well fitted curve in the direction sought with a large enough effect in the repeat runs; inconclusive means weak or mixed curves; inactive means no such curve, though single readings can be large; an effect the other way counts as inactive or inconclusive.

Experiments:
[1] = qHTS assay to identify small molecule agonists of the peroxisome proliferator-activated receptor delta (PPARd) signaling pathway - cell viability counter screen (AID 743211); further: on the % scale 0 is the no-effect control and ±100 the full control effect; nearly all actives have a fitted effect of over 55% in size
Procedure, shortened: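 Multiplexed format: after the 2 h room-temperature LiveBLAzer B/G FRET step, CellTiter-Glo was added to the same wells. Luminescence after 30 min gave cell viability; compound exposure was 17 h at 37C.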

[2] = molecular target: Peroxisome proliferator-activated receptor delta (Homo sapiens) (UniProt Q03181); assay: qHTS assay to identify small molecule agonists of the peroxisome proliferator-activated receptor delta (PPARd) signaling pathway (AID 743212; calls by dose curve; further: on the % scale 0 is the no-effect control and ±100 the full control effect)
Procedure, shortened: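 A PPARd-bla HEK293H line with beta-lactamase under an Upstream Activator Sequence is treated with compounds at 37 C. Substrate loading for 2 h at room temperature precedes the fluorescence measurement.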

[3] = qHTS assay to identify small molecule antagonists of the peroxisome proliferator-activated receptor delta (PPARd) signaling pathway - cell viability counter screen (AID 743213); further: on the % scale 0 is the no-effect control and ±100 the full control effect; nearly all actives have a fitted effect of over 50% in size
Procedure, shortened: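 Viability counter-screen, qHTS format: PPARd-bla HEK293H, L165041 300 nM final, 17 h compound exposure at 37 C, CellTiter-Glo luminescence after 30 min RT.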

[4] = molecular target: Peroxisome proliferator-activated receptor delta (Homo sapiens) (UniProt Q03181); assay: qHTS assay to identify small molecule antagonists of the peroxisome proliferator-activated receptor delta (PPARd) signaling pathway (AID 743215; active means well fitted inhibition curve with a large enough effect in the signal ratio in the repeat runs, not every such curve was filed as active; the % refers to the signal ratio;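 further: cells stimulated with agonist L165041 at 300 nM final during compound exposure; series mostly up to about 62 µM; on the % scale 0 is the no-effect control and ±100 the full control effect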)
Procedure, shortened: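 HEK293H UAS-bla, PPARd; agonist L165041 300 nM final with cpd in DMSO; 37 C 17 h; FRET substrate, RT 2 h; fluorescence intensity.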

[5] = qHTS assay to identify small molecule antagonists of the farnesoid-X-receptor (FXR) signaling pathway - cell viability counter screen (AID 743221; active means well fitted cell-killing curve with a large enough effect in the repeat runs, not every such curve was filed as active; further: on the % scale 0 is the no-effect control and ±100 the full control effect; nearly all actives have a fitted effect of over 50% in size)
Procedure, shortened: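 CellTiter-Glo, 30 min RT, luminescence; same wells as the LiveBLAzer FRET read. Cells: FXR-UAS-bla HEK 293T. Treatment: compound with chenodeoxycholic acid 50 uM final, 16 h at 37 C.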

[6] = molecular target: Vitamin D3 receptor (Homo sapiens) (UniProt P11473); assay: qHTS assay to identify small molecule agonists of the vitamin D receptor (VDR) signaling pathway (AID 743222; calls by dose curve; further: on the % scale 0 is the no-effect control and ±100 the full control effect)
Procedure, shortened: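 In VDR-bla cells, compound-induced beta-lactamase expression is quantified by FRET substrate fluorescence. Treatment lasts 16 h at 37C; substrate develops 2 h at room temperature.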

[7] = molecular target: Vitamin D3 receptor (Homo sapiens) (UniProt P11473); assay: qHTS assay to identify small molecule antagonists of the vitamin D receptor (VDR) signaling pathway (AID 743223; active means well fitted inhibition curve with a large enough effect in the signal ratio in the repeat runs, not every such curve was filed as active; the % refers to the signal ratio; further: on the % scale 0 is the no-effect control and ±100 the full control effect)
Procedure, shortened: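 After VDR-bla cells are plated and left 4 h at 37C, DMSO-dissolved compounds and 3 nM (final) calcitriol agonist are added. Incubation continues 16 h at 37C; FRET beta-lactamase substrate then develops 2 h at room temperature.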

[8] = qHTS assay to identify small molecule antagonists of the vitamin D receptor (VDR) signaling pathway - cell viability counter screen (AID 743225); further: on the % scale 0 is the no-effect control and ±100 the full control effect; nearly all actives have a fitted effect of over 50% in size
Procedure, shortened: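 Cytotoxicity toward the VDR-bla HEK 293T line was scored by ATP-based CellTiter-Glo luminescence, read in the wells already used for the beta-lactamase readout after 16 h compound treatment under 3 nM 1-alpha,25-dihydroxyvitamin D3 stimulation.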

[9] = qHTS assay to identify small molecule agonists of the NFkB signaling pathway (AID 1159509; active means well fitted curve in the direction sought with a large enough effect in the signal ratio in the repeat runs, not every such curve was filed as active; the % refers to the signal ratio)
Procedure, shortened: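 NFkB-bla ME-180 cells carry a beta-lactamase reporter under an NF-kB response element. They were plated overnight, then exposed to compounds for 5 h at 37 C. Read-out is LiveBLAzer FRET after 1.5 hr at room temperature (405 nm excitation; 460/530 nm emission).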

[10] = qHTS assay to identify small molecule agonists of the NFkB signaling pathway - cell viability counter screen (AID 1159515; calls by dose curve; further: series mostly up to about 61 µM; on the % scale 0 is the no-effect control and ±100 the full control effect; nearly all actives have a fitted effect of over 55% in size)
Procedure, shortened: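 Using the same wells as the NFkB reporter read, ME-180 NFkB-bla cells given compounds for 5 hr were assessed for viability via CellTiter-Glo, with luminescence taken after a 30 min room-temperature incubation.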

[11] = qHTS assay to identify small molecule agonists of the endoplasmic reticulum stress response signaling pathway (AID 1159516; active means well fitted activation curve with a large enough effect in the signal ratio in the repeat runs, not every such curve was filed as active; the % refers to the signal ratio; further: on the % scale 0 is the no-effect control and ±100 the full control effect)
Procedure, shortened: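 An ESRE-bla HeLa cell assay: compounds were pin-transferred from DMSO onto overnight-plated cells and left 5 hr at 37 C. Substrate was then loaded for 2 hr at room temperature before reading fluorescence at 460 nm and 530 nm.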

[12] = qHTS assay to identify small molecule agonists of the endoplasmic reticulum stress response signaling pathway - cell viability counter screen (AID 1159517; calls by dose curve;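 further: HeLa cells carrying an ER stress response element beta-lactamase reporter; series mostly up to about 61 µM; on the % scale 0 is the no-effect control and ±100 the full control effect; nearly all actives have a fitted effect of over 50% in size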)
Procedure, shortened: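 CellTiter-Glo was added to wells already read for beta-lactamase FRET, and luminescence was recorded 30 min later. Cells: ESRE-bla HeLa, 1,500 per well, compound exposure 5 hr at 37 C.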

[13] = qHTS assay to identify small molecule antagonists of the retinoid-related orphan receptor gamma (ROR-gamma) signaling pathway - cell viability counter screen (AID 1159520)
Procedure, shortened: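 Tet-on ROR gamma CHO cells (1,000/well) were plated 4 hr, given compounds in DMSO for 2 hr at 37 C, then induced with 1 uM final doxycycline for 16 hr. Viability was read as ATP by CellTiter-Glo luminescence after 30 min.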

[14] = molecular target: Nuclear receptor ROR-gamma (Homo sapiens) (UniProt P51449); assay: qHTS assay to identify small molecule antagonists of the retinoid-related orphan receptor gamma (ROR-gamma) signaling pathway (AID 1159521)
Procedure, shortened: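 Readout: ONE-Glo luciferase luminescence, 30 min at room temperature. System: Tet-on RORγ CHO, RORE-LUC. Sequence: compound 2 h, doxycycline 1 uM final, 16 h at 37 C.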

[15] = qHTS assay to identify small molecule agonists of the AP-1 signaling pathway (AID 1159526; calls by dose curve; further: on the % scale 0 is the no-effect control and ±100 the full control effect)
[16] = molecular target: Bile acid receptor (Homo sapiens) (UniProt Q96RI1); assay: qHTS assay to identify small molecule antagonists of the farnesoid-X-receptor (FXR) signaling pathway (AID 743217; active means well fitted inhibition curve with a large enough effect in the signal ratio in the repeat runs, not every such curve was filed as active; the % refers to the signal ratio; further: on the % scale 0 is the no-effect control and ±100 the full control effect)
Procedure, shortened: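 GeneBLAzer FXR-UAS-bla HEK 293T, CDCA-stimulated (50 uM final). Compound treatment 16 h, 37 °C. Detection: beta-lactamase cleavage of B/G FRET substrate, fluorescence.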

[17] = qHTS assay to identify small molecule agonists of the farnesoid-X-receptor (FXR) signaling pathway - cell viability counter screen (AID 743218); further: on the % scale 0 is the no-effect control and ±100 the full control effect; nearly all actives have a fitted effect of over 45% in size
Procedure, shortened: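 Parallel cytotoxicity test: compound-treated (16 h, 37 C) HEK 293T FXR-bla reporter cells were lysed with CellTiter-Glo and luminescence recorded.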

[18] = molecular target: Bile acid receptor (Homo sapiens) (UniProt Q96RI1); assay: qHTS assay to identify small molecule agonists of the farnesoid-X-receptor (FXR) signaling pathway (AID 743220; active means well fitted activation curve with a large enough effect in the signal ratio in the repeat runs, not every such curve was filed as active; the % refers to the signal ratio; further: on the % scale 0 is the no-effect control and ±100 the full control effect)
Procedure, shortened: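 Beta-lactamase reporter under UAS control in GeneBLAzer FXR HEK 293T cells (5000/well) measured with LiveBLAzer FRET substrate after 2 h at room temperature. Compound exposure lasted 16 h at 37C.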

[19] = qHTS assay to identify small molecule agonists of the AP-1 signaling pathway - cell viability counter screen (AID 1159525; calls by dose curve; further: nearly all actives have a fitted effect of over 55% in size)
Procedure, shortened: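 ME-180 AP-1-bla, 2500 cells/well, Opti-MEM + 0.5% dialyzed FBS; overnight 37 °C; cpd 15-pt titration, 5 h 37 °C; CellTiter-Glo 30 min RT; luminescence read; normalised to TOAB and DMSO controls.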

[20] = qHTS assay to identify small molecule agonists of the vitamin D receptor (VDR) signaling pathway - cell viability counter screen (AID 743224)
Procedure, shortened: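 Plated VDR-bla cells (4 h, 37C) received compound, incubated 16 h, then LiveBLAzer substrate 2 h RT; CellTiter-Glo added afterwards, luminescence read at 30 min.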

Sequence of Vitamin D3 receptor (Homo sapiens) (P11473 whole entry, looked up): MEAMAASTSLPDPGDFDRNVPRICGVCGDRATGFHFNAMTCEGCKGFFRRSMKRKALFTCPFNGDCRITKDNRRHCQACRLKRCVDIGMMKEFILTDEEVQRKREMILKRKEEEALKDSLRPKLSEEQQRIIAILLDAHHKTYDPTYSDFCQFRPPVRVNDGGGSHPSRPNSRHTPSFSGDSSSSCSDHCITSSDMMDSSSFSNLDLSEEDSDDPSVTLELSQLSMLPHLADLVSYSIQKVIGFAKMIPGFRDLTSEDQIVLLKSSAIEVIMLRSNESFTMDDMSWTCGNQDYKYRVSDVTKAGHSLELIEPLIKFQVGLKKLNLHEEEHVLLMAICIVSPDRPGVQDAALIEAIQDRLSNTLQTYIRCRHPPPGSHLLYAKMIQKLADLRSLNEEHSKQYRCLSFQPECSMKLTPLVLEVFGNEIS
Sequence of Bile acid receptor (Homo sapiens) (Q96RI1 whole entry, looked up): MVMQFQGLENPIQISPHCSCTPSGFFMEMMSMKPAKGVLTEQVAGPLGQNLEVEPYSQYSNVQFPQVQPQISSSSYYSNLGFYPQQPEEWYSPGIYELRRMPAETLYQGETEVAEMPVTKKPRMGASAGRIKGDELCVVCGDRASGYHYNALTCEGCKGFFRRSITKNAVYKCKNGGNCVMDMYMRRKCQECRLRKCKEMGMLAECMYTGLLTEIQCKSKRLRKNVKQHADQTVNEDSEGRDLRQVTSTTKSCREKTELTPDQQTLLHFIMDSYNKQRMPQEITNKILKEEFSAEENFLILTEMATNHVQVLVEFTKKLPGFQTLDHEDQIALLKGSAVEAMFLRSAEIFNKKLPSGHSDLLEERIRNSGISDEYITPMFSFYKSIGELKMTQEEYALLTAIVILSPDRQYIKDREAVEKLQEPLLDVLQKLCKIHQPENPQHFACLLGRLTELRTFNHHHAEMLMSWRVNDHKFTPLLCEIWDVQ
Sequence of Peroxisome proliferator-activated receptor delta (Homo sapiens) (Q03181 whole entry, looked up): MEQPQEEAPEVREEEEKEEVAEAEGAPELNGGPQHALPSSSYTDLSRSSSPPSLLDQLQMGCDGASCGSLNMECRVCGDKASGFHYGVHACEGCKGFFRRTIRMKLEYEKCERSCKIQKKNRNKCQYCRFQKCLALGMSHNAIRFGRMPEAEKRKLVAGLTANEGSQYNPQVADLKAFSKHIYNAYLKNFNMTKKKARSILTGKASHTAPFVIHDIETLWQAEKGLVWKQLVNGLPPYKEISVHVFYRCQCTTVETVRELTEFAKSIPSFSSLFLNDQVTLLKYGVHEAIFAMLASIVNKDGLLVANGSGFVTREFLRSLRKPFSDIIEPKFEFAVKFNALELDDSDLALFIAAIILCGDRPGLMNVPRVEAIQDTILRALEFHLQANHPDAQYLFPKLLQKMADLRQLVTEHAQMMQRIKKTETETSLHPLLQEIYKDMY

CCCC(=O)O
inactive: Potency [1] | outcome [2] | Potency [3] | Potency [4] | Potency [5] | outcome [6] | outcome [7] | Potency [8] | outcome [9] | Potency [10] | Potency [11] | Potency [12] | Potency [13] | Potency [14] | outcome [15]

CCCc1c(OCCCCc2nn[nH]n2)ccc(C(C)=O)c1O
inactive: Potency [1] | Potency [3] | Potency [4] | Potency [16] | Potency [17] | outcome [18] | Potency [5] | outcome [6] | Potency [8] | outcome [9] | Potency [10] | Potency [11] | Potency [12] | Potency [13] | Potency [14] | Potency [19] | outcome [15]

CC(CCC(=O)O)(c1ccc(O)cc1)c1ccc(O)cc1
inactive: Potency [1] | outcome [2] | Potency [3] | Potency [4] | Potency [16] | Potency [17] | outcome [18] | Potency [5] | outcome [6] | outcome [7] | Potency [20] | Potency [8] | outcome [9] | Potency [10] | Potency [11] | Potency [12] | Potency [13] | Potency [14] | Potency [19] | outcome [15]

C=CC(C)(CCC=C(C)C)OC(C)=O (centres undefined)
inactive: Potency [1] | outcome [2] | Potency [3] | Potency [4] | Potency [16] | Potency [17] | outcome [18] | Potency [5] | outcome [6] | outcome [7] | Potency [8] | outcome [9] | Potency [10] | Potency [11] | Potency [12] | Potency [13] | Potency [14] | Potency [19] | outcome [15]

Cc1ncc[nH]1
inactive: Potency [1] | outcome [2] | Potency [3] | Potency [4] | Potency [16] | Potency [17] | outcome [18] | Potency [5] | outcome [6] | Potency [20] | Potency [8] | outcome [9] | Potency [10] | Potency [11] | Potency [12] | Potency [14] | Potency [19] | outcome [15]

CN(C)c1nc(N(C)C)nc(N(C)C)n1
inactive: Potency [1] | outcome [2] | Potency [3] | Potency [4] | Potency [16] | viability change, negative = cytotoxic [17] -6.22% [at 5.95 µM] | outcome [18] | Potency [5] | outcome [6] | Potency [20] | Potency [8] | outcome [9] | Potency [10] | Potency [11] | Potency [12] | Potency [13] | Potency [14] | Potency [19] | outcome [15]

CC1=CC2C3CC(C=C3C)C2C1 (centres undefined)
inactive: Potency [1] | outcome [2] | Potency [3] | Potency [4] | Potency [17] | Potency [5] | outcome [6] | Potency [8] | outcome [9] | Potency [10] | Potency [11] | Potency [12] | Potency [13] | Potency [14] | Potency [19] | outcome [15]
